Screens: PubChem BioAssay, SRMLSC
NADH coupling = inhibitors of PK/LDH coupling enzymes, profiling panel, artefact control, biochemical, MLSMR library; AID 774, 2007; 0.02% of 65,000 active; coupled PK/LDH NADH assays, four targets; IC50, µM (doses to about 10 µM), for inactives: at the top dose inhibition;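 active means single-dose screening hits from any of four coupled enzyme assays that gave an IC50 when retested across doses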;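 further: the DPM-DC format reads NADH fluorescence rather than 340 nm absorbance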
PMK inhibit = S. pneumoniae PMK inhibitors, primary screen, biochemical, mevalonate pathway, pilot trial included. phosphomevalonate kinase (Streptococcus pneumoniae D39). purified PMK, PK/LDH-coupled NADH absorbance 340 nm. inhibition, % at 10 µM. 0.49% of 65,000 active. AID 539, 2006;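 active means top-ranked compounds by inhibition in the single 10 µM screen, taking a fixed number of the strongest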;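 further: 0% = full reaction with DMSO carrier and 100% = background rate without enzyme reaction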
Autofluor 339 = intrinsic fluorescence of library compounds, ex339/em460 – biochemical, MLSMR library, data from DPM-DC assay, artefact control, profiling panel; compound autofluorescence, ex339/em460 nm, NADH buffer; hits give high values; 1 = no-compound wells, NADH background; fluorescence fold increase at 10 µM; 5.5% of 65,000 active; AID 709, 2007;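 active means at 10 µM, mean starting fluorescence two-fold or more over control wells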;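 further: signal is the first read of a kinetic run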
Spn MK inh = S. pneumoniae MK inhibitors, primary screen, biochemical, PK/LDH-coupled NADH absorbance. mevalonate kinase [Streptococcus pneumoniae D39]. purified MK, PK/LDH-coupled NADH absorbance 340 nm. inhibition, % at 10 µM. 0.48% of 65,000 active;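 active means ranked among the strongest by inhibition in the single 10 µM screen, a fixed top-ranked set picked for dose follow-up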
Spn DPM-DC inh = S. pneumoniae DPM-DC inhibitors, primary screen, biochemical, PK/LDH-coupled NADH fluorescence | calls only at 10 µM | 0.49% of 65,000 active | purified DPM-DC | diphosphomevalonate decarboxylase (Streptococcus pneumoniae D39) | AID 556, 2006;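 active means the 320 compounds with the highest percent inhibition in the single-dose primary screen, excluding strongly autofluorescent ones, cut at about 32% in these data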;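 further: kinetic rate of NADH fluorescence loss reporting ADP formed by the decarboxylase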
A340 absorber = compound light absorbance at 340 nm, profiling panel, artefact control, biochemical, MLSMR library, data from PS, PMK, MK assays; fold change at 10 µM; 65,000 tested, under 10 active; compound absorbance at 340 nm, fold over control;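 active means at 10 µM dose, initial 340 nm absorbance at least 2 fold that of control wells; inactive means change under 2 fold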;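 further: initial absorbance extrapolated from kinetic A340 decline of NADH oxidation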
* hit, by the source's call; i = inactive; . = no result shown. Rows were chosen to be rich in hits. Some 6.8% of all compounds tested hit in one or more screens of this group.

SMILES	NADH coupling	PMK inhibit	Autofluor 339	Spn MK inh	Spn DPM-DC inh	A340 absorber
CC(C)CCNC(=O)C(c1ccco1)N(Cc1ccccc1)C(=O)c1snc(C(N)=O)c1N (configuration not stated)	15.0%	15.0	1.93	13.0	i	1.04
CC1CN(S(=O)(=O)c2ccc(C(=O)Nc3nnc(-c4ccc5c(c4)CCCC5)o3)cc2)CC(C)O1 (configuration not stated)	0.0%	0.0	2.14*	0.0	.	1.11
CCCc1cc(-c2[nH]ncc2-c2ccc(C(=O)OCC)o2)c(O)cc1O	4.0%	4.0	2.18*	3.0	i	1.01
CCOc1cccc(-c2nc(C(N)=O)c3[nH]c(=O)n(-c4cccc(Cl)c4)c3n2)c1O	3.0%	5.0	1.03	4.0	i	1.03
CC(C)(C)N1C(=O)Cc2c1nc(N)c1c(N)nc(N3CCCCC3CO)c(C#N)c21 (configuration not stated)	8.0%	15.0	4.85*	0.0	.	1.03
O=c1c2ccccc2nc2n1CCN2Cc1ccc(Cl)cc1	5.0%	1.0	2.18*	9.0	.	1.04
COC(=O)CC(=O)CSc1nc2c(cc1C#N)CCC2	1.0%	0.0	3.82*	2.0	.	1.13
C#CCSc1nc(-c2cccs2)ccc1C#N	2.0%	14.0	1.85	2.0	i	1.04
COc1cc(CCC(=O)N2CCN(S(=O)(=O)c3ccc(C)c(C)c3)CC2)cc(OC)c1OC	6.0%	18.0	1.04	0.0	i	0.99
CNc1oc(-c2ccc(Cl)cc2)nc1C#N	7.0%	14.0	2.38*	0.0	.	1.05
Cc1nc2ccc(NC(=O)NCc3ccco3)cc2s1	2.0%	9.0	1.06	5.0	i	0.99
COC(=O)Nc1nnc(CCc2ccccc2)s1	4.0%	10.0	1.03	6.0	i	0.99
O=C(Nc1cccc(C(F)(F)F)c1)C1CCCN1S(=O)(=O)c1cccc2cccnc12 (configuration not stated)	3.0%	8.0	1.03	0.0	i	0.99
COc1ccccc1C(=O)Nc1cc(-c2nn3c(C)nnc3s2)ccc1C	0.0%	0.0	1.14	1.0	i	1.04
CCOc1ccc2[nH]c(=O)c(CN(Cc3ccco3)Cc3nnnn3Cc3ccccc3)cc2c1	4.0%	1.0	2.01*	9.0	i	1.06
Cc1nc2oc3c(NCc4ccccc4)ncnc3c2c2c1COC(C)(C)C2	9.0%	0.0	2.51*	7.0	i	1.03
COC(=O)c1sc(NC(=O)C2CCCCC2C(=O)O)c(C(=O)OC)c1C (configuration not stated)	7.0%	9.0	1.15	12.0	i	1.06
CC(=O)OCCOc1nc(N(C)C)nc(N(C)C)n1	9.0%	22.0	1.02	2.0	i	1.02
CC1=C(C(=O)OCC2CCCO2)C(c2ccncc2)C2=C(CC(C)(C)CC2=O)N1 (configuration not stated)	1.0%	0.0	2.09*	2.0	.	1.07
N#Cc1ccc(-c2ccco2)nc1SCc1ccccc1	4.0%	3.0	2.15*	9.0	i	1.07
COC(=O)c1sc2nc(N3CCCCC3)c3c(c2c1N)CC(C)(C)N(C)C3	1.0%	2.0	2.33*	0.0	.	1.09
COC(=O)c1cc2c(=O)n3ccccc3nc2n(C)c1=N	5.0%	8.0	3.8*	1.0	.	1.04
Cc1nc2c(=O)n(C)c(=O)[nH]c2n1Cc1ccccc1	4.0%	9.0	1.4	0.0	i	0.99
c1ccc2c(c1)[nH]c1c(N3CCCC3)ncnc12	10.0%	13.0	1.36	13.0	i	1.06
Cn1c(/C=N/n2cnnc2)nc2ccccc21	3.0%	7.0	2.45*	6.0	.	1.04
O=C(Nc1ccccc1-c1nc2ccccc2o1)c1ccc2c(c1)OCCO2	4.0%	8.0	3.26*	10.0	.	1.02
Cc1noc(C)c1C(=O)OCC(=O)NCCC1=CCCCC1	5.0%	15.0	1.1	0.0	i	1.02
Cc1cc(NC(=O)c2cc(C3CC3)on2)no1	24.0%	0.0	1.07	57.0*	i	1.06
CCC(OC(=O)c1cc2sccc2n1C)C(=O)NCc1ccco1 (configuration not stated)	10.0%	17.0	0.82	0.0	i	0.99
CCOc1cc(S(=O)(=O)NCCc2ccccc2C)c(OCC)cc1-n1cnnn1	0.0%	0.0	3.85*	0.0	.	1.06
